PNC assembly inh: perinucleolar compartment assembly inhibition. activity change (PNC), negative = inhibition, % at 10 µM. AID 2417. PC3M PTB-GFP, PNC prevalence imaging, 16 h; stronger effect = lower value. hit rate 3.1% among 140,000;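 active = readout at or below -70, meaning at least 70% loss of cells showing the perinucleolar compartment, a nuclear body marking cancer cells; inconclusive = readout between -30 and a set limit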;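 note: plate controls were DMSO wells for no effect and camptothecin positive control wells for full effect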
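Compounds are pinned in duplicate onto adhered PC3M cells stably expressing GFP-tagged PTB and incubated 16 h at 37 C. Cells are then fixed, nuclei stained with Hoechst, and PNC-positive cells counted.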
Luc counter: counter-screen: inhibitors of Kinase-Glo firefly luciferase; Q27757; hit rate 0.28% among 200,000; Kinase-Glo luciferase, ATP luminescence, 8 min; AID 1379; Potency, µM (titrated, usually from 38.3 µM), for the others: top-dose activity change, negative = inhibition, actives largely listed as inhibitors; active = well fitted inhibition curve with a large enough effect; inconclusive = small, poorly fitted or top-dose-only effect; note: potency is the fitted concentration of half-maximal effect; nearly all actives have a fitted effect of over 60% in size
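Kinase-Glo luciferase light output from ATP and luciferin was measured with 10 uM ATP, within the enzyme's linear range. Buffer: 50 mM imidazole pH 7.2, 50 mM KCl, 7 mM MgCl2, 0.01% Tween 20, 0.05% BSA; luminescence read after 8 min at ambient temperature.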
IMPase inh: IMPase inhibition in cells; CHO-M1 cells, IP1 accumulation, HTRF TR-FRET ratio; inhibition (IP1 accumulation), % at 46.1 µM; 120,000 tested, under 10 active; AID 901; active = well fitted curve in the direction sought with a large enough effect in the signal ratio, not every such curve was filed as active; inconclusive = small, poorly fitted or top-dose-only effect, or a change in a side signal; inactive = no such curve, though single readings can be large or run the other way; the % refers to the signal ratio;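 note: cells stimulated with carbachol in lithium chloride buffer; plate controls were DMSO basal wells for no effect and reference inhibitor wells for full effect; higher means more IMPase inhibition seen as more IP1 and lower FRET ratio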
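Seeded CHO-M1 cells were dosed with compound at up to 46 uM, stimulated with carbachol for 30 min, then lysed in IP-One detection reagents. Higher IP1 lowers the TR-FRET signal.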
ALDH1A1 block: blocks purified human ALDH1A1 activity. P00352. Purified ALDH1A1, NADH fluorescence, propionaldehyde substrate. Potency, µM (titrated, usually from 75.3 µM), for inactives: top-dose activity, negative = inhibition, actives largely listed as inhibitors. hit rate 7.3% among 220,000;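 note: potency is the fitted concentration of half-maximal effect; plate controls were no enzyme wells and a reference inhibitor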
Target sequence (P00352 whole entry, looked up): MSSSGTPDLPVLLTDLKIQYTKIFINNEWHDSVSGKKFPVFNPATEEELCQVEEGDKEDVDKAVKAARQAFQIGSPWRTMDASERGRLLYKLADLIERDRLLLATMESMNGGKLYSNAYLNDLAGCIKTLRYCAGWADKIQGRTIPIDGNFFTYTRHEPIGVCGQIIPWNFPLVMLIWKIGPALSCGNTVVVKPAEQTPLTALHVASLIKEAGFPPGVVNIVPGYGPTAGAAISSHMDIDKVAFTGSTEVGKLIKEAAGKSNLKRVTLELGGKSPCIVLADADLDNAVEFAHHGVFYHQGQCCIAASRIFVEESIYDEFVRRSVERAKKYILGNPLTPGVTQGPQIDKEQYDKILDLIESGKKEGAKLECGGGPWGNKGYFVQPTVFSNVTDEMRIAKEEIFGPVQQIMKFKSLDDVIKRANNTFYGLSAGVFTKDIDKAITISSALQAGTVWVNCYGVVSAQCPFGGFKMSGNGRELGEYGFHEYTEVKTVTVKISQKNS
Lamin A splicing: modulators of lamin A splicing; hit rate 0.01% among 200,000; HeLa LMNA splicing GFP/RFP minigene ratio, 48 h; Potency, µM (top dose mostly 46.1 µM), for the others: top-dose ratio change, negative = inhibition, usual class: inhibitors; active = well fitted inhibition curve with a large enough effect in the signal ratio, with a control signal flat, not every such curve was filed as active; inconclusive = small, poorly fitted or top-dose-only effect, or effect the other way, or a change in a side signal; the % refers to the signal ratio; note: potency is the fitted concentration of half-maximal effect
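S3 HeLa stable clones carrying a lamin A-EGFP splicing minigene plus DsRed2 were seeded at 600 cells/well in Opti-MEM with 2% FBS, pin-dosed and incubated 48 h at 37°C. Acumen cytometry (488 nm) gave the GFP/RFP total-intensity ratio.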
HPGD inh: inhibitors of human 15-hydroxyprostaglandin dehydrogenase (HPGD). P15428. purified HPGD, NADH fluorescence kinetic, PGE2 substrate. Potency, µM, inactives show top-dose activity change, negative = inhibition, most hits filed as inhibitors. hit rate 4.3% among 150,000. AID 894; note: potency is the fitted concentration of half-maximal effect
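NADH formation kinetics: reaction with 30 uM PGE2 and 1 mM NAD+ (final), 20 nM enzyme, Tris-HCl pH 8 with Tween 20, after 15 min compound preincubation at room temperature. Fluorescence change, last versus first of five reads.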
* = called active by the depositor; ? = inconclusive; . = no result shown; [ ] = dose if it differs, or a comment. An excerpt weighted towards active compounds, which were near 10% of everything screened. Unless noted, calls come from the whole dose curve; as a rule, active = well fitted inhibition curve with a large enough effect (not every such curve was filed as active); inconclusive = small, poorly fitted or top-dose-only effect, or another doubt; inactive = no such curve, though single readings can be large or run the other way. Unless noted, % is set by controls: 0 for no effect and ±100 for the full control effect.

SMILES	PNC assembly inh	Luc counter	IMPase inh	ALDH1A1 block	Lamin A splicing	HPGD inh
O=C(/C=C/c1cccc(Cl)c1)NCCc1ccccc1	-18	5%	-4	?	5%	8.9µM*
Cc1c(C(=O)OCC(=O)Nc2ccc3c(c2)OCO3)cccc1[N+](=O)[O-]	4	-1%	.	8.9µM*	-17%	-11%
CS(=O)(=O)c1ccc(CNC(=O)[C@H]2C[C@@H]2[C@H](NP(=O)(c2ccccc2)c2ccccc2)c2ccccc2)cc1	.	2%	.	8%	.	-3%
Cc1cccc(-n2c(SCC(=O)Nc3ncc(Cl)cc3Cl)nc3ccccc32)c1	-108*	-1%	6	-6%	?	-10%
Cc1ccc(/C=N/c2sc3c(c2C#N)CCC3)o1	76	11µM*	5	10µM*	6%	16µM*
Nc1ncnc2nc(Cl)[nH]c12	.	-3%	.	8%	-7%	-4%
CCOC(=O)Cn1nnnc1C(CC)N(Cc1cc2c(C)cc(C)cc2[nH]c1=O)C1CCCC1 (centres undefined)	?	1%	-3	18µM*	5%	-7%
COc1ccc(C(=O)N/N=c2\oc3ccccc3cc2C(=O)NCc2ccccc2)cc1	31	0%	10	11µM*	-2%	-5%
O=C(c1ccncc1)N1CCC2(CC1)CN(c1ccccc1)C2	.	-3%	.	?	.	-5%
COc1ccc(N2C(=O)CC(N3CCC(c4nc5ccccc5[nH]4)CC3)C2=O)cc1 (centres undefined)	-9	-1%	0	?	7%	2%
COC(=O)N1C(c2ccccc2)=Cc2ccccc2C1CC(C)=O (centres undefined)	.	-7%[7.66 µM]	.	-5%[13.5 µM]	-6%[9.22 µM]	-30%
O=C(O)CC1S/C(=N/N=C/c2ccc(Br)cc2)N(c2ccccc2)C1=O (centres undefined)	.	.	.	14µM*	.	.
Cc1nnc(NC(=O)C2C3C=CC(O3)C2C(=O)O)s1 (centres undefined)	1	2%	-9	28µM*	13%	-13%
COc1ccc(-c2c(C(C)=O)c(C)nc3sc4c(c23)NC(c2ccccc2)NC4=O)cc1 (centres undefined)	26	-1%	?	?	12%	?
Cc1ccc(NC(=O)N/C=C/c2ccco2)cc1	-9	3%	1	7.9µM*	-2%	-26%
COC(=O)[C@@]1(Cc2ccc(OC)cc2)[C@H]2c3cc(C(=O)N(C)C)n(CCc4ccc(O)c(OC)c4)c3C[C@H]2CN1C(=O)c1ccccc1	.	0%	.	4%	.	-7%
Cc1cccc(N(CC(=O)NC(C)c2ccccc2)S(=O)(=O)c2ccccc2)c1C (centres undefined)	.	.	-1	.	.	.
Nc1n[nH]c(C2CCCCC2)n1	.	-6%	.	1%	.	.
CC1=CC(C)C2C(=O)N(O)C(=O)C2C1 (centres undefined)	?	-4%	-2	14µM*	-3%	2%
CCN(Cc1ccccc1)C(=O)Cn1c(=O)cc(C)c2c(C)nn(-c3cccc(F)c3)c21	.	.	.	.	6%[46 µM]	.
O=C1CC(N2CCN(Cc3ccc4c(c3)OCO4)CC2)C(=O)N1c1ccccc1 (centres undefined)	-8	-6%	6	16µM*	20%	-10%
CCOC(=O)C1(CC2CCCCO2)CCN(S(=O)(=O)c2ccc(OC)cc2)CC1 (centres undefined)	.	0%	.	-9%	.	.
Cc1ccc(NC(=O)CSCc2ccco2)cc1	.	-2%	.	22µM*	-11%[46 µM]	.
O=[N+]([O-])c1cccc(/C=C2\CCC(/C=N/Nc3ccc4ccccc4n3)=C2N2CCOCC2)c1	3	-1%	.	?	-15%	-11%
O=C(Cc1cccs1)N/N=C\c1ccc([N+](=O)[O-])s1	.	3%	.	13µM*	7%[46 µM]	.
CCC(=O)Nc1sc2c(c1C#N)CC(C)(CC)OC2 (centres undefined)	24	0%	0	-7%	11%	40µM*
CC1=CC2C(=O)c3cccc(O)c3C(=O)C2C(O)=C1 (centres undefined)	.	2%	.	?	.	-13%
CC(C)CCNC(=O)c1ccc2c(c1)nc1n2CCCCC1	.	.	.	.	14%[46 µM]	.
COc1ccccc1NC(=O)c1c(C)oc2c1CCCC2	-114*	3%	-7	?	-13%	-22%

Source: PubChem BioAssay (National Center for Advancing Translational Sciences (NCATS))
